Screens from PubChem BioAssay.
Hits are enriched below; roughly 3.4% of the tested compounds scored in any of these assays.
MITF primary = inhibitors of human MITF. AID 1259374. inhibition, % at 2.6 µM. hit rate 0.91% among 650,000. AlphaScreen MITF homodimerization, bead proximity signal; in the data active means inhibition above about 50%;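 further: 0% = vehicle wells with protein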
Target sequence (O75030 whole entry, looked up): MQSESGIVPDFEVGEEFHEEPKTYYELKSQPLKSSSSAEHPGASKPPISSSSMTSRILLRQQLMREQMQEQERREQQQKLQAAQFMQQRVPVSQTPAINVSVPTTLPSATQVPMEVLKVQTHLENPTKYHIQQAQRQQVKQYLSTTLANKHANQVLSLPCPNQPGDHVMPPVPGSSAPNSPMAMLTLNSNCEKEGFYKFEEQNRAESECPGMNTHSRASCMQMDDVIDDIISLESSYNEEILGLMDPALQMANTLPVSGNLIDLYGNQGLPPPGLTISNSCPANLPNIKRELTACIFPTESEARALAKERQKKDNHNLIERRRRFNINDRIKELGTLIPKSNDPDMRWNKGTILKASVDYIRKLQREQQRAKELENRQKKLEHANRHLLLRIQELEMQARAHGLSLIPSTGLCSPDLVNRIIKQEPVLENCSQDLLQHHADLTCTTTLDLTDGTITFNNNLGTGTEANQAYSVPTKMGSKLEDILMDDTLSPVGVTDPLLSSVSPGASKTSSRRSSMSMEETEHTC
FBW7 act = human FBW7 E3 ligase activation, primary screen | AlphaScreen FBW7–phospho-cyclin E peptide binding, activator screen | hit rate 0.13% among 650,000 | normalized activity (activation), % at 26.1 µM | Q969H0 | AID 1259310; in the data active means normalized activity above about 1.9%;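 further: purified mutant Fbw7 with reduced substrate affinity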
TEAD-YAP block = TEAD-YAP interaction inhibition. HEK-TIYL cells, TEAD-Gal4/YAP UAS-luciferase luminescence. inhibition, % at 9.12 µM. hit rate 1.4% among 640,000. AID 1259422; in the data active means inhibition above about 32%;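 further: 0% = median of test compound wells and 100% = reference inhibitor wells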
GPR151 ag = human GPR151 activation. Q8TDV0. PathHunter beta-arrestin GPR151 cells, luminescence. activation, % at 11.2 µM. hit rate 1% among 650,000; in the data active means activation above about 4.9%;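 further: 0% = median of compound wells and 100% = cells with positive control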
Active calls of the source: *.

SMILES | MITF primary | FBW7 act | TEAD-YAP block | GPR151 ag
Oc1ccc(Br)cc1/C=N/Nc1ncnc2nc[nH]c12 | 75* | 0 | 72* | -2
CCOC(=O)c1c(NC(=O)C(C)Sc2nnc(CNC(=O)c3ccco3)n2-c2ccc(F)cc2)sc2c1CCC2 (configuration not stated) | -1 | 0 | 3 | 1
CCOc1ccccc1C(=O)Nc1nnc(CCc2ccccc2)s1 | -5 | 0 | 34* | -2
CC(C)C[C@H]1NC(=O)[C@@H]2C[C@H](NC(=O)c3cccc(F)c3F)CN2C1=O | -2 | 0 | -10 | 0
COc1cc(C(=O)Nc2ccccc2C(=O)NCCc2ccccc2)cc(OC)c1OC | -8 | 0 | 39* | 0
COc1ccc(-c2nc(Nc3ccccc3OC)sc2CC(=O)O)cc1 | 8 | 0 | 51* | 2
c1ccc(C2CCC(N3CCN(C4CCCC4)CC3)CC2)cc1 (configuration not stated) | 19 | 0 | 3 | -1
c1ccc2oc(-c3ccc(OC4CCNCC4)cc3)cc2c1 | -4 | 0 | 68* | 2
COc1cccc(C2=CC(c3ccccc3F)n3nnnc3N2)c1 (configuration not stated) | 15 | 0 | 44* | 1
CN1CCN(Cc2ccc(-c3ccco3)cc2)CC1CCO (configuration not stated) | -5 | 0 | 1 | 1
CC(=O)C1=NN(c2ccc(Cl)cc2)C(c2ccc3c(c2)OCO3)N1C(C)(C)C (configuration not stated) | 28 | 2.0* | 2 | 0
Cc1cnc(Nc2ncccn2)nc1NCCOc1ccccc1 | -9 | 0 | -8 | 1
CCCCn1c(=O)c2c(nc3n(Cc4ccc(OC)cc4)c(C)cn23)n(C)c1=O | 11 | 1 | 3 | 0
CCN1C(=O)/C(=C/c2cc3c(cc2[N+](=O)[O-])OCO3)C(=O)NC1=S | 74* | 0 | 3 | 2
O=C(NCc1ccc(F)cc1)c1cccc2c1C(=O)N(C1CCCCC1)C2 | 19 | 0 | -4 | 0
CC(=O)NC1=NN(C(C)=O)C(C)(c2ccc(F)cc2)S1 (configuration not stated) | 11 | 1 | 37* | 0
Cc1ccnc(NC(c2ccccn2)c2ccc3cccnc3c2O)c1 (configuration not stated) | 70* | -1 | 71* | -1
O=C1c2cccc(F)c2C(=O)N1c1ccc2nc(-c3ccccc3)oc2c1 | -2 | 0 | -45 | -1
COCCn1c(C)cc(C(=O)COC(=O)c2cccnc2SC)c1C | 7 | 0 | 10 | -6
CCOC(=O)C1=C(C)NC2=C(C(=O)C(C(=O)OC)C(C)C2)C1c1ccc(OC)cc1 (configuration not stated) | 18 | 2.3* | -17 | 0
CCc1c(C(=O)c2ccc(C)cc2)n2c(C)csc2[n+]1-c1ccccc1 | 2 | 0 | 40* | 2
COCCCn1c(=O)[nH]c2ncc(-c3cccc(F)c3)nc21 | 14 | 0 | -3 | 0
Cc1ccc2nc(-c3ccc(C)c(N)c3)oc2c1 | 11 | 1 | 55* | -8
C=CCOc1ccc(C(Nc2ccccn2)c2ccc3cccnc3c2O)cc1 (configuration not stated) | 55* | -1 | 86* | 1
COc1ccccc1NC(=O)NCCCNc1nc2cc3c(cc2cc1C#N)OCO3 | -6 | 0 | 65* | 0
SMILES | MITF primary | FBW7 act | TEAD-YAP block | GPR151 ag
C=CCOc1ccc(C2C3=C(CCCC3=O)N(C)C3=C2C(=O)CCC3)cc1 | 13 | 0 | 5 | 0
CNC(=O)c1cc(F)ccc1Nc1cc(Nc2ccc(N3CCCC3=O)cc2)ncc1C(F)(F)F | -7 | 0 | 32 | 1
O=C(Nc1ccc(Cc2ccncc2)cc1)c1ccc(Br)cc1 | 6 | 0 | 39* | 3
O=C(/C=C\Nc1ccccc1[N+](=O)[O-])c1ccc(F)cc1 | 10 | 0 | 43* | -1
CC(=O)Nc1cccc(NC(=O)C2CCCN(c3ccc(-c4ccccc4)nn3)C2)c1 (configuration not stated) | 9 | 0 | -41 | -1
CN1CCN(Cc2ccc3c(c2)CN(C(=O)c2cnccn2)CCO3)[C@@H](c2ccccc2)C1 | 7 | 0 | -5 | 0
c1cncc(Nc2nc(Nc3ccc(N4CCOCC4)cc3)c3ncn(C4CCCCC4)c3n2)c1 | 9 | 0 | 37* | 0
CC(NS(=O)(=O)c1ccc(S(=O)(=O)NCc2ccccc2)cc1)c1cccs1 (configuration not stated) | 22 | 0 | 2 | 0
CC/C(C)=N/NC(=O)c1n[nH]c2c1CCC2 | -23 | 0 | 43* | 4
O=C(NC(=S)Nc1ccc(N2CCOCC2)cc1)c1cccc(Br)c1 | 8 | 0 | -5 | 0
CCC(CO)Nc1ccc2ncc(-c3cccc(CO)c3)n2n1 (configuration not stated) | -14 | 0 | 48* | 0
